Assay outcomes deposited in PubChem BioAssay by National Center for Advancing Translational Sciences (NCATS).
The sample as a whole holds a higher share of hits than the screen did.
HT1080 IDH1KD tx: qHTS for induction of synthetic lethality in tumor cells producing 2HG: qHTS for the HT-1080-IDH1KD cell line | HT-1080 IDH1 knockdown viability, ATP luminescence, 48 h | Potency, µM (top dose mostly 46.1 µM), inactives show at the highest dose activity, negative = toxicity, actives largely listed as cytotoxic | 360,000 compounds, 2% hits | AID 686971, 2013;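 note: potency is the fitted concentration of half-maximal effect; 0% = DMSO wells and -100% = cell-free medium wells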
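Using the IDH1-knockdown HT-1080 line run in the same batch and compound series as the NT line, viability after 48 h at 37 °C was determined by CellTiter-Glo luminescence and expressed as % activity.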
HT1080NT lethal: qHTS for induction of synthetic lethality in tumor cells producing 2HG: qHTS for the HT-1080-NT fibrosarcoma cell line; HT-1080-NT fibrosarcoma viability, CellTiter-Glo ATP luminescence, 48 h; Potency, µM (highest dose often 46.1 µM), for inactives: top-dose activity, negative = less viability, usual class: cytotoxic; 360,000 compounds, 1.6% hits; AID 686970, 2013;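 note: NT is the 2HG producing partner of a matched IDH1 knockdown line; potency is the fitted concentration of half-maximal effect; 0% = DMSO-treated cells and -100% = media-only wells without cells; nearly all actives have a fitted effect of over 55% in size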
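A 48-hour cytotoxicity screen used HT-1080-NT cells plated 2 hours before compound delivery. ATP-based CellTiter-Glo luminescence measured viability, normalized to DMSO and no-cell controls.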
12-LOX inh: Primary qHTS assay for inhibitors of human arachidonate 12S-lipoxygenase (ALOX12): Round 2; purified 12hLO, xylenol orange hydroperoxide absorbance; 580,000 compounds, 1.1% hits; Potency, µM (series often up to 108 µM), for inactives: at the top dose activity change, negative = inhibition, usual class: inhibitors; AID 1671190, 2021; note: potency is the fitted concentration of half-maximal effect
Target sequence (P18054 whole entry, looked up): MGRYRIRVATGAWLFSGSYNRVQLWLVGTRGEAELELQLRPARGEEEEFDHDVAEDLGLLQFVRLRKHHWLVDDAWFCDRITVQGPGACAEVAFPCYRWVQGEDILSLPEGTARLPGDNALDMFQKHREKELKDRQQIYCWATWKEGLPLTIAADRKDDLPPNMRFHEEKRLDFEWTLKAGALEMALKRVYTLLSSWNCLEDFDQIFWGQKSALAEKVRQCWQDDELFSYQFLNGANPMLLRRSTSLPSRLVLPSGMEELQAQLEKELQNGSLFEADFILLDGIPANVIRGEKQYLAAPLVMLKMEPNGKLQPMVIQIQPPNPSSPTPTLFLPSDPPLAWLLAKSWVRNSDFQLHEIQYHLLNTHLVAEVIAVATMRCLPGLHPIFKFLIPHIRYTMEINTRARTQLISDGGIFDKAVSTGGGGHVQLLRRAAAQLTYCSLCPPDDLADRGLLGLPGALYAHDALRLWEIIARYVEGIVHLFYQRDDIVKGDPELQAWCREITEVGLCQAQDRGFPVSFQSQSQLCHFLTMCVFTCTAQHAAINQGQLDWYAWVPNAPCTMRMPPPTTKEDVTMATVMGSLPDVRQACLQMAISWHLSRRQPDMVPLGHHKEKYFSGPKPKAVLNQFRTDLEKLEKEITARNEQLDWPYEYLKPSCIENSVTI
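Purified human 12hLO (150 nM final) in 25 mM Hepes, 0.01% Triton X-100, pH 7.0 was preincubated 15 min at room temperature with compound. Then 40 uM arachidonic acid was added, 30 min. Hydroperoxide was read by Fe-XO absorbance ratio 573/405 nm.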
IL1B secr inh: qHTS for Inhibitors of Inflammasome Signaling: IL-1-beta AlphaLISA Primary Screen | activity change, % at 57.5 µM | 360,000 compounds, 4.7% hits | THP-1 LPS/ATP IL-1B secretion, AlphaLISA, 16 h; stronger effect = lower value; in the data active = activity change below about -50%; inconclusive = mostly about -30% to -49%
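Secreted IL-1B measured by AlphaLISA bead assay after 16 h compound exposure of THP-1 cells; compounds (final up to 57.5 uM) added 1 h before LPS (250 ng/mL) and ATP (1.25 mM) stimulation; lower signal means less secretion.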
TDP1 cell noCPT: qHTS for Inhibitors of human tyrosyl-DNA phosphodiesterase 1 (TDP1): qHTS in cells in absence of CPT; DT40 Tdp1-/- hTDP1 cells, no CPT, ATP luminescence, 48 h; Potency, µM (top dose mostly 46.2 µM), without a hit: at the highest dose activity change, negative = growth inhibition, most hits filed as inhibitors; 420,000 compounds, 15% hits; note: potency is the fitted concentration of half-maximal effect; nearly all actives have a fitted effect of over 55% in size
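Chicken DT40 Tdp1-/- cells stably complemented with human TDP1 were seeded at 400 cells/well with DMSO in place of 20 nM camptothecin. After compound pinning, cells grew at least 48 hr at 37 °C; viability read by CellTiter-Glo luminescence.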
DT40 TDP1 CPT: qHTS for Inhibitors of human tyrosyl-DNA phosphodiesterase 1 (TDP1): qHTS in cells in presence of CPT; chicken DT40 Tdp1-/-;hTDP1 cells + 20 nM CPT, ATP luminescence, 48 h; Potency, µM (series often up to 46.2 µM), for the others: at the top dose activity change, negative = growth inhibition, most hits filed as inhibitors; 420,000 compounds, 12% hits; AID 686979, 2013; note: potency is the fitted concentration of half-maximal effect; nearly all actives have a fitted effect of over 55% in size
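Cell growth measured by CellTiter-Glo luminescence after a minimum 48 h, 37 C compound exposure with 20 nM CPT in Tdp1-knockout DT40 cells stably expressing hTDP1, seeded 400/well; qHTS titration format.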
An asterisk follows results filed as active; u = inconclusive; x = no result given; ! = a repeat was not active; [ ] = dose if it differs, or a comment. Unless noted, calls come from the whole dose curve; as a rule, active = well fitted curve in the direction sought with a large enough effect; inconclusive = small, poorly fitted or top-dose-only effect, or another doubt; inactive = no such curve, though single readings can be large; an effect the other way counts as inactive or inconclusive. Unless noted, % is set by controls: 0 for no effect and ±100 for the full control effect.

SMILES | HT1080 IDH1KD tx | HT1080NT lethal | 12-LOX inh | IL1B secr inh | TDP1 cell noCPT | DT40 TDP1 CPT
CCOc1ccc2c(=O)c(Oc3ccccc3Br)c(C)oc2c1 | x | x | -1% | x | x | x
Cc1cc(C(=O)COc2ncnc3ccccc23)c(C)n1CC(F)(F)F | x | x | 12% | x | x | x
Cc1cc(Cn2cc3c4c(cccc42)[C@H](CC(C)C)N[C@H](C(=O)NCc2ccco2)C3)no1 | x | x | 19% | x | x | x
NC(c1csc(NC(=O)Nc2ccccc2Cl)n1)C1CCCCC1 (centres undefined) | u | u | 2% | 0 | 16µM* | 23µM*
O=C(N/N=C/c1ccccc1OCc1ccccc1)c1cccs1 | -13% | -4% | -5% | -1 | 15µM* | u
CCCCCCOc1ccc(/C=c2\s/c(=C(/C#N)C(=O)NCc3ccco3)n(-c3ccccc3)c2=O)cc1 | -8% | 10% | -2% | 8 | 6.5µM* | 2.9µM*
CC(C)C[C@@H]1NC(=O)[C@H](CCCN)NC(=O)[C@H](C(C)C)NC(=O)[C@@H]2CCCN2C(=O)[C@@H](Cc2ccccc2)NC(=O)[C@H](CC(C)C)NC(=O)[C@H](CCCN)NC(=O)[C@H](C(C)C)NC(=O)[C@@H]2CCCN2C(=O)[C@@H](Cc2ccccc2)NC1=O | x | x | x | x | 0.15µM* | 0.41µM*
CCCCCc1cc(=O)oc2c(C(CCN3CCN(c4ccccc4)CC3)c3ccc(N(C)C)cc3)c(OC)cc(OC)c12 (centres undefined) | -4% | -3% | -5% | -16 | u | 21µM*
COc1cc2c(cc1OC)C(C)N(C(=O)c1cc(C)on1)CC2 (centres undefined) | 1.5µM* | u | 3% | 36 | 1µM* | 0.82µM*
COc1ccc(OC)c(NC(=O)c2c(NCc3sccc3C)sc3c2CCCCC3)c1 | x | x | u | x | 2.6µM* | 7.3µM*
Nc1nccnc1C(=O)Nc1cccc(NC(=O)c2ccccc2)c1 | x | x | 9% | x | x | x
COc1ccccc1/C=C\C(=O)NCC(=O)N/N=C/c1cccc(OC)c1O | 15µM* | u | -18% | 183 | 7.3µM* | 7.3µM*
C=CCOc1ccc(/C=C/C(=O)Nc2ccc(C(N)=O)cc2)cc1 | x | x | 1% | x | x | x
O=C(Nc1c(NCc2ccccc2)c2ccccc2oc1=O)c1ccc(Br)o1 | x | x | -69% | x | x | x
O=C(c1ccc(CSc2nc3ccncc3n2Cc2cccc(F)c2)cc1)N1CCCCCC1 | x | x | -5% | x | 16µM* | u
CCn1c(SCC(=O)N2CCc3ccccc3C2)nc2c1c(=O)n(C)c(=O)n2C | 3% | 14% | 0% | 51 | -26% | 23µM*
O=C(Nc1oc2ccc(Cl)cc2c(=O)c1-c1ccc2c(c1)OCO2)c1ccccc1 | x | x | -2% | x | x | x
O=C(Nc1cc2c(cc1C(=O)C1CC1)OCCO2)c1ccco1 | x | x | -17% | x | x | x
COc1ccc(S(=O)(=O)Nc2cccc3c2O[C@H](CN(C)S(=O)(=O)c2cccs2)[C@@H](C)CN([C@H](C)CO)C3=O)cc1 | 0% | -3% | -23% | -11 | -11% | u
O=C(/C=C/c1ccc(Cl)cc1)N1CCN(c2ccc([N+](=O)[O-])c(N3CCOCC3)c2)CC1 | 5% | 9% | -3% | 2 | u | u
Nc1c(Br)cc(/C=C/c2ccnc3ccccc23)cc1Br | x | x | x | x | 10µM* | u
CC(C)C[C@@H](CO)N(Cc1ccccc1)S(=O)(=O)N(Cc1ccccc1)[C@@H](CO)CC(C)C | u | u | x | -63* | 18µM* | 16µM*!
COc1cc([C@@H]2[C@H]3CNCC=C3C(C#N)=C(N)C2(C#N)C#N)ccc1OC(C)C | -2% | -3% | 43% | -19 | u | 9.2µM*
CCCCn1nc(C(=O)NC2CCCCCC2)c2ccccc2c1=O | 4% | 11% | -19% | 26 | 13µM* | u
Cc1ccc(C2CC(c3cccs3)=NN2C(=O)CSC2=NCCS2)cc1 (centres undefined) | -2% | -16% | -57% | x | u | u
SMILES | HT1080 IDH1KD tx | HT1080NT lethal | 12-LOX inh | IL1B secr inh | TDP1 cell noCPT | DT40 TDP1 CPT
CCN(CC)CCC(=O)N1c2ccccc2Sc2ccc(NC(=O)OC)cc21 | -2% | -8% | 28µM* | -79* | 0% | -1%
COc1ccc(S(=O)(=O)Nc2ccc3c(c2)OCO3)cc1OC | -4% | -6% | -20% | -3 | -15% | -15%
Cc1c(C(=O)NCc2ccccc2C(F)(F)F)sc(=O)n1Cc1ccc(S(=O)(=O)N(C)C)cc1 | -24% | -10% | 0% | -20 | 21µM* | u
COC(=O)C1=C(C)N(c2cccc(C)c2)C(=S)NC1c1ccc(-n2ccnc2)cc1 (centres undefined) | x | x | 40µM* | x | x | x
CCN(CC)/C(Sc1ccccc1)=C(/C(Cl)=C(Cl)Cl)[N+](=O)[O-] | 0% | 10% | 7.9µM* | -7 | u | 21µM*
CCN(CC)C(=O)CSc1nc(-c2ccc(C)cc2)nc2c1Cc1c(CO)cnc(C)c1O2 | x | x | -2% | x | 8.2µM* | 9.2µM*
O=C1CSc2ccc(C(=O)OCc3cc(-c4ccc(Cl)cc4)no3)cc2N1 | x | x | -7% | x | x | x
Cc1nc(SCC(=O)NCc2ccco2)c2c3c(sc2n1)CCCC3 | u | -7% | -11% | -9 | u | u
CCOC(=O)Nc1ccc2c(c1)N(C(=O)OC)c1ccccc1CC2 | u | u | 0% | 24 | u | u
COc1ccc(CC(=O)N(Cc2cccs2)C2CCS(=O)(=O)C2)cc1 (centres undefined) | x | x | -19% | x | x | x
COC(=O)COc1ccc2c(C)c(-c3ccc(Cl)cc3)c(=O)oc2c1 | x | x | 24% | x | x | x
N#C/C(=C\Nc1ccc2c(c1)OCCO2)c1nc2ccccc2[nH]1 | -9% | 0% | -16% | -24 | 21µM* | u
CC(NC(=O)c1ccccc1)C(=O)OCn1nnc2ccccc2c1=O (centres undefined) | -2% | -4% | 427% | -5 | 15% | 26µM*
O=C(N/N=C/c1cccc(C(F)(F)F)c1)c1ccc(O)cc1 | -11% | -10% | 325% | -81* | -25% | 5%
